# Sm TGR block: blocks Schistosoma mansoni thioredoxin glutathione reductase; Q962Y6; purified TGR, DTNB reduction, TNB absorbance 405 nm; Potency, µM (doses to about 114 µM), for inactives: top-dose activity change, negative = inhibition, usual class: inhibitors; 3% of 360,000 active; note: nearly all actives have a fitted effect of over 60% in size
#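 First, TGR (20 nM dispensed) and NADPH were mixed with compound. Second, a 15 min room-temperature incubation followed. Third, further NADPH and then DTNB were added to start the reaction. Finally, TNB absorbance was monitored kinetically.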
# AmpC inh no detg: blocks E. coli AmpC beta-lactamase in detergent-free assay; P00811; AmpC nitrocefin hydrolysis, absorbance 480 nm, 0.0001% Triton; Potency, µM (series often up to 57.1 µM), inactives show at the top dose activity change, negative = inhibition, usual class: inhibitors; 0.52% of 330,000 active; AID 485341;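 note: plate controls were no compound for no effect and no enzyme for full effect; nearly all actives have a fitted effect of over 20% in size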
# Target sequence (P00811 whole entry, looked up): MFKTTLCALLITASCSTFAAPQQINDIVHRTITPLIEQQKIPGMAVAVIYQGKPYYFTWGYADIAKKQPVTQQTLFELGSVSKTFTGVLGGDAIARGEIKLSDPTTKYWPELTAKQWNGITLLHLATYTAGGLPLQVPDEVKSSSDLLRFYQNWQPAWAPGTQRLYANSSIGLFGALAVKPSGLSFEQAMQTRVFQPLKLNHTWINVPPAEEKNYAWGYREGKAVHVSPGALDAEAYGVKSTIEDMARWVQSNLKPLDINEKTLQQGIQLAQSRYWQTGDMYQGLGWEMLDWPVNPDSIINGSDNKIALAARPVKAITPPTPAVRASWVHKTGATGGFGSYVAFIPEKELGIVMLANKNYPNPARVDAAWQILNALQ
#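 AmpC (5.3 nM in the dispensed reagent) in 20 mM phosphate pH 7.0 with 0.01% (detergent screen) or 0.0001% Triton X-100 was preincubated with compounds for 15 min at room temperature. Nitrocefin was then added from an 800 uM solution, and hydrolysis was followed at 480 nm.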
# AmpC inh detg: AmpC beta-lactamase inhibition with detergent present. P00811. AmpC hydrolysis of nitrocefin, absorbance 480 nm, 0.01% Triton. Potency, µM (series often up to 114 µM), for the others: at the highest dose activity change, negative = inhibition, actives largely listed as inhibitors. 0.041% of 370,000 active;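 note: 0% = no-compound wells and -100% = no-enzyme wells; nearly all actives have a fitted effect of over 25% in size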
#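 20 mM phosphate pH 7.0 + 0.01% (detergent screen) or 0.0001% Triton X-100; 5.3 nM AmpC reagent; cpd preinc 15 min RT; nitrocefin (800 uM stock) to start; A480 q20 s × 4 min; Activity was normalised to no-enzyme and no-compound control wells.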
# Active calls of the source: *; ? = inconclusive; / = no result given; [ ] = another dose, or the depositor's remark. Shown are actives, neighbours in structure and some others; about 3.3% of the full set was active somewhere. Calls come from the whole dose curve; as a rule, active = well fitted curve in the direction sought with a large enough effect; inconclusive = small, poorly fitted or top-dose-only effect, or another doubt; inactive = no such curve, though single readings can be large; an effect the other way counts as inactive or inconclusive. Unless noted, % is set by controls: 0 for no effect and ±100 for the full control effect; potency is the fitted concentration of half-maximal effect.
SMILES,Sm TGR block,AmpC inh no detg,AmpC inh detg
CC1CCN(C(=O)CN2c3ccc(C(C)C)cc3-c3ccccc3S2(=O)=O)CC1,-2.1%,/,22.7%
CCCC(C)NC(=O)COC(=O)c1ccc2c(c1)C(=O)N(Cc1ccco1)C2=O (configuration not stated),2.7%,-8.7%,-2.4%
COc1cccc(-c2noc(CCCC(=O)NCc3ccco3)n2)c1,44.7µM*,/,8.7%
CCCOc1ccc(N2C(=O)CC(N3CC=C(c4ccccc4)CC3)C2=O)cc1 (configuration not stated),28.2µM*,-7.3%[2.29 µM],-2.0%
O=C(CSc1nnc(-c2ccccc2)n1-c1ccccc1)NCc1ccco1,-0.7%,-0.9%,1.2%
CC(C)N1C(=O)CC2(CC[N+](C)(CCOC(=O)C(O)(c3ccccc3)c3ccccc3)CC2)C1=O (configuration not stated),-3.4%,22.6%,1.7%
CCCCCN(C(=O)COC(=O)CSc1ccc([N+](=O)[O-])cc1)c1c(N)n(CCCC)c(=O)[nH]c1=O,0.7%,-50.6%,?
O=C(NCc1ccc(F)cc1)C(=O)NCC(c1ccco1)S(=O)(=O)c1cccs1 (configuration not stated),7.94µM*,/,3.5%
CCOC(=O)c1c(C)oc2ncnc(N3CCN(c4ccccc4OC)CC3)c12,-8.0%,/,19.4%
COc1ccc(-c2noc(CCCC(=O)NCc3ccco3)n2)cc1OC,39.8µM*,2.5%,-11.8%
COC(=O)/C=c1\sc2ncnn2c1=O,1.41µM*,-5.4%,-5.7%
COc1cc(NS(=O)(=O)c2ccc(NC(=S)Nc3ccccc3)cc2)nc(OC)n1,1.9%,2.4%,4.2%
CCNc1ccccc(C(=O)/C=C/c2ccc3c(c2)OCO3)c1=O,2.51µM*,-36.9%,-4.1%
O=C(CNC(=O)c1ccc(Cl)cc1Cl)Nc1ccc(F)cc1,13.4%,-6.7%,3.6%
Cc1nnc(NC(=O)c2nc(S(=O)(=O)Cc3ccccc3)ncc2Cl)s1,22.4µM*,-34.6%,8.0%
CCOC(=O)C1=C(C)N=C2SCCC(=O)N2C1c1ccc(OCc2ccccc2)cc1 (configuration not stated),3.6%,/,3.4%
CCOC(=O)C1=C(C)OC(N)=C(C#N)C1c1ccccc1 (configuration not stated),?,-5.6%,1.1%
O=C(NNS(=O)(=O)c1ccccc1)c1ccc([N+](=O)[O-])cc1,0.2%,-4.8%,-0.3%
CC(C)(C)[C@@H]1CCC(=O)N(CC[C@H](N=[N+]=[N-])c2ccccc2)CC1,-5.6%,61.4%,?
CCOc1ccc(CC(=O)NNC(=S)NC)cc1,10.4%,-4.8%,4.6%
Cc1cc(Nc2ccccc2C)n2nc(Cc3ccc(Cl)cc3)nc2n1,0.5%,/,14.6%
COc1ccc(C2C=C(c3ccccc3)Nc3nc(NC(=O)/C=C/c4ccccc4OC)nn32)cc1 (configuration not stated),-12.4%,/,1.4%
COc1ccc(Cl)cc1S(=O)(=O)NC(C)C(=O)NCc1ccncc1 (configuration not stated),-5.0%,-5.7%,-4.1%
CCO[C@@H]1OC(C(=O)N2CCCCCCC2)=C[C@H](c2csc3ccccc23)[C@H]1CCCO,2.3%,181.3%,8.3%
COc1ccc(C(=O)Nc2nc3n(n2)C(c2ccccc2)C=C(c2ccccc2)N3)cc1 (configuration not stated),3.16µM*,/,2.1%
SMILES,Sm TGR block,AmpC inh no detg,AmpC inh detg
CCCc1c(C(=O)NNc2cccc(Cl)c2)cnn1-c1ccccc1,-9.8%,-28.0%,10.0%
COc1ccc(S(=O)(=O)N(C)CC(=O)NCc2ccco2)cc1Cl,3.0%,-11.1%,-12.4%
CCN(CC)c1ncnc2c1cnn2-c1cc(Cl)ccc1C,3.9%,/,5.1%
Cc1ccc(NC(CC(=O)c2ccccc2)c2ccc(F)cc2)cc1 (configuration not stated),0.1%,-33.5%,-7.2%
CCC1CCCCN1C(=O)COc1ccc2c(c1)OCO2 (configuration not stated),-1.8%,-4.1%,3.2%
CCOc1ccc(-c2nnc(SCC(=O)c3ccc(F)cc3)n2-c2ccccc2)cc1,19.0%,/,0.8%
CCc1ccccc1Nc1nc(N)nc(COC(=O)CCC(=O)c2ccc(F)cc2)n1,-1.2%,15.0%,1.8%
COC(=O)/C=C1/S/C(=N/NC(=O)c2ccc(Cl)cc2Cl)NC1=O,17.8µM*,-18.5%,3.9%
COC(=O)C1=C(O)/C(=C\c2ccc(OCC(=O)Nc3ccccc3)cc2)N=C1C,1.9%,-11.1%,-1.9%
CC1CCCN(c2sc(S(C)(=O)=O)nc2S(=O)(=O)c2ccc(Cl)cc2)C1 (configuration not stated),-21.1%,7.9%,-0.7%
N#CC(C#N)=C(C#N)c1ccc(Nc2ccccc2)cc1,2.82µM*,-29.4%,-13.5%
O=C(NCc1ccccc1Cl)C1CCN(S(=O)(=O)c2ccc3c(c2)CCCN3C(=O)C2CCC2)CC1,9.5%,/,3.8%
COc1ccccc1CNC(=O)c1cc(S(=O)(=O)N2CCCC2)cn1C,-10.0%,-8.6%,-9.2%
O=c1c(-c2ccco2)[n+]([O-])c2ccccc2n1OCc1ccccc1,10µM*,-31.8%,-2.6%
COc1ccc(CC(=O)Nc2ccc(N3CCCC3)c(C)c2)cc1,50.1µM*,-2.6%,-12.6%
CCOC(=O)c1[nH]cnc1C(=O)N1CCC(C)CC1,0.0%,-4.6%,-1.1%
Cc1cccc(C2NC(=O)c3c(sc(C)c3C)N2)c1O (configuration not stated),1.3%,-24.7%,0.1%
COc1ccc(OC)c(NC(=O)c2nc(S(=O)(=O)Cc3ccccc3)ncc2Cl)c1,3.16µM*,68.4%,?
Cc1ccc(S(=O)(=O)Nc2ccc(=O)n(Cc3ccc(Cl)c(Cl)c3)c2)cc1,39.8µM*,-35.3%,?
O=C(NCc1ccccc1Cl)C(=O)NCC(c1ccco1)S(=O)(=O)c1cccs1 (configuration not stated),31.6µM*,/,3.2%
O=C(CSc1nnnn1C1CCCCC1)NCc1ccco1,28.2µM*,-16.1%,7.7%
O=C(c1cccn2c(=O)c3cc(Cl)ccc3nc12)N1CCN(c2ccccc2F)CC1,-4.3%,/,-2.9%
Cc1ccc(C(=O)NCc2ccc3c(c2)OCO3)o1,8.2%,-13.9%,?
COc1cc(NS(=O)(=O)c2ccc(NC(=S)NC(=O)/C=C/c3ccc(F)cc3)cc2)ncn1,-14.8%,-24.3%,-7.9%
COc1ccc(-c2nc(/C=C3\C(C)=Nc4ccccc43)c(O)o2)cc1,44.7µM*,-15.8%,-5.7%
SMILES,Sm TGR block,AmpC inh no detg,AmpC inh detg
CCOCCCNC(=O)c1ccc(-c2nc(CS(=O)(=O)c3ccccc3)c(C)o2)cc1,?,/,-4.7%
CC(NC(=O)C1CCCN(S(=O)(=O)c2cccs2)C1)c1ccccc1 (configuration not stated),2.0%,3.16µM*,-2.7%
CCOC(=O)C1CCN(C(=O)c2cccc(S(=O)(=O)Nc3ccc(C)cc3C)c2)CC1,-6.3%,81.9%,-2.3%
COc1ccc(CNc2nc(-c3ccco3)nn2C(=O)c2ccccc2C)cc1,-0.4%,/,-6.7%
Cc1ccc2nc3c(c(C(=O)OC4CCOC4=O)c2c1)CCCC3 (configuration not stated),-1.0%,1.9%,-3.5%
Cc1ccc(S(=O)(=O)NNC(=O)c2cccnc2)cc1,-4.7%,-13.2%,-8.2%
COc1ccc(C(=O)NC(=S)Nc2ccc(S(=O)(=O)Nc3cc(OC)ncn3)cc2)cc1,20µM*,-22.0%,-5.8%
